Source: PubChem BioAssay (NCI)
Where “and” joins values, the source holds several entries; their conditions need not be identical. Identical values can stand only once. About 79,000 compounds went through this panel and 15% of them were active in at least one assay; those are over-represented in the sample as a whole. Calls of active or inactive are those of the source. Cut-off read from the data, not from the text of the source: active = growth inhibition above about 70%; inactive = the rest.

Key:
[1] = NCI Yeast Anticancer Drug Screen. Data for the rad50 strain (AID 155);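 note: 0% = growth of vehicle-only cultures of the same strain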; settings: S. cerevisiae rad50 strain growth inhibition, active compounds read high
In short: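 A DNA repair-deficient yeast mutant serves as the test organism; compound-induced growth inhibition is calculated against vehicle-treated cells.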

[2] = NCI Yeast Anticancer Drug Screen. Data for the mec2-1 strain (AID 157); settings: S. cerevisiae mec2-1 strain, active compounds read high
In short: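 Each compound was tested on mec2-1 yeast, a strain altered in DNA damage repair or cell cycle control. Growth inhibition is reported relative to vehicle.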

[3] = NCI Yeast Anticancer Drug Screen. Data for the sgs1 mgt1 strain (AID 161);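 note: 0% = growth of cultures given vehicle only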; settings: S. cerevisiae sgs1 mgt1 strain, active compounds read high
In short: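 Test agents were incubated with a DNA-repair-mutant yeast strain. Growth was then read and compared against vehicle-treated controls.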

[4] = NCI Yeast Anticancer Drug Screen. Data for the cln2 rad14 strain (AID 165);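 note: 0% = growth equal to vehicle treated cultures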; settings: S. cerevisiae cln2 rad14 strain, active compounds read high
In short: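 Test compounds were added to cln2 rad14 yeast cultures; inhibition of growth was then determined by comparison with vehicle treatment.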

[5] = NCI Yeast Anticancer Drug Screen. Data for the bub3 strain (AID 167); settings: S. cerevisiae bub3 mutant strain, active compounds read high
In short: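 Inhibition values come from growth of compound-treated mutant yeast normalised to vehicle-treated controls.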

[6] = NCI Yeast Anticancer Drug Screen. Data for the mlh1 rad18 strain (AID 175); settings: S. cerevisiae mlh1 rad18 strain growth inhibition, active compounds read high
In short: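 Inhibition values reflect reduced growth of mutant yeast versus vehicle-treated controls following compound exposure; the mutations affect DNA damage repair.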

[7] = at 5.0 µM (retest, dose inferred, filed as 0.5)
[8] = at 50.0 µM (retest, dose inferred, filed as 5.0)

Measured: growth inhibition

CC(=O)C(Br)C(C)=O.CC(=O)C(Br)C(C)=O.CC(=O)C(Br)C(C)=O.[Rh]
inactive: [1]; [7] 4% | [1]; [8] -2% | [2]; [7] -22% | [2]; [8] 1% | [3]; [7] -1% | [3]; [8] 0% | [4]; [7] 4% | [4]; [8] 4% | [5]; [7] 1% | [5]; [8] -7% | [6]; [7] 6% | [6]; [8] -18%
active: [1]; at 50.0 µM 99.2% | [2]; at 50.0 µM 99.6% | [3]; at 50.0 µM 99.6% | [4]; at 50.0 µM 93.7% | [5]; at 50.0 µM 99.4% | [6]; at 50.0 µM 99.2%

O=C1c2ccccc2-c2c3c(cc4ccnc1c24)OCO3
active: [1]; [7] 96% | [1]; [8] 97% | [1]; at 50.0 µM 86.2% and 86.5% | [2]; [8] 96% | [2]; at 50.0 µM 84.8% and 88.2% | [3]; [8] 96% | [3]; at 50.0 µM 86.6% and 86.2% | [4]; [8] 95% | [4]; at 50.0 µM 81.7% and 87% | [5]; [8] 95% | [5]; at 50.0 µM 87.5% and 87.3% | [6]; [7] 73% | [6]; [8] 95% | [6]; at 50.0 µM 85.8% and 88%
inactive: [2]; [7] 57% | [3]; [7] 50% | [4]; [7] 37% | [5]; [7] 61%

CC1([CH2][Hg][I])CS(=O)(=O)CC(C)([CH2][Hg][I])O1 (stereo unspecified)
active: [1]; [7] 99% | [1]; [8] 98% | [1]; at 50.0 µM 95.7% | [2]; [7] 100% | [2]; [8] 99% | [2]; at 50.0 µM 98% | [3]; [7] 100% | [3]; [8] 99% | [3]; at 50.0 µM 97.3% | [4]; [7] 99% | [4]; [8] 98% | [4]; at 50.0 µM 96% | [5]; [7] 100% | [5]; [8] 99% | [5]; at 50.0 µM 97.8% | [6]; [7] 99% | [6]; [8] 98% | [6]; at 50.0 µM 96.2%

Fc1cccc(C2N(Cc3ccc(N(CCCl)CCCl)cc3Cl)CCCN2Cc2ccc(N(CCCl)CCCl)cc2Cl)c1
inactive: [1]; [7] -28% | [1]; at 50.0 µM 12.7% | [2]; [7] 15% | [2]; at 50.0 µM 54.5% | [3]; [7] -3% | [3]; at 50.0 µM -18.4% | [4]; [7] -5% | [4]; at 50.0 µM -6.1% | [5]; [7] -2% | [6]; [7] 6% | [6]; at 50.0 µM 9.15%
active: [1]; [8] 92% | [2]; [8] 95% | [3]; [8] 95% | [4]; [8] 93% | [5]; [8] 92% | [5]; at 50.0 µM 83.2% | [6]; [8] 94%

CC/C(=C/c1ccc2c(c1)OCO2)[N+](=O)[O-]
active: [1]; [7] 89% | [1]; [8] 99% | [1]; at 50.0 µM 99.3% | [2]; [8] 99% | [2]; at 50.0 µM 99.8% | [3]; [8] 99% | [3]; at 50.0 µM 99.7% | [4]; [8] 100% | [4]; at 50.0 µM 99.1% | [5]; [7] 83% | [5]; [8] 99% | [5]; at 50.0 µM 98.5% | [6]; [8] 99% | [6]; at 50.0 µM 99.4%
inactive: [2]; [7] 59% | [3]; [7] 68% | [4]; [7] 28% | [6]; [7] 66%

CCCCCCCCCCCCCCCCCC[N+](C)(C)C
active: [1]; [7] 98% | [1]; [8] 96% | [1]; at 50.0 µM 88.5% | [2]; [7] 99% | [2]; [8] 97% | [2]; at 50.0 µM 91.4% | [3]; [7] 99% | [3]; [8] 95% | [3]; at 50.0 µM 89.8% | [4]; [7] 99% | [4]; [8] 95% | [4]; at 50.0 µM 89.9% | [5]; [7] 99% | [5]; [8] 96% | [5]; at 50.0 µM 87% | [6]; [7] 97% | [6]; [8] 96% | [6]; at 50.0 µM 89.8%

CCCCCC(Cn1ccnc1)c1ccc(Cl)cc1Cl (stereo unspecified)
inactive: [2]; [7] 50% | [3]; [7] 69%
active: [1]; [7] 72% | [1]; [8] 95% | [1]; at 50.0 µM 99.5% | [2]; [8] 94% | [2]; at 50.0 µM 99% | [3]; [8] 97% | [3]; at 50.0 µM 99.4% | [4]; [7] 72% | [4]; [8] 98% | [4]; at 50.0 µM 99.7% | [5]; [7] 72% | [5]; [8] 99% | [5]; at 50.0 µM 99.8% | [6]; [7] 72% | [6]; [8] 100% | [6]; at 50.0 µM 99.6%
